The results in this text go back to PubChem BioAssay (EPA / NIEHS).

“And” between values parts separate entries of the source, which are not always exact repeats. Identical values can stand only once. The source made the active and inactive calls. Rule for the calls: active = hit-call score of the fitted dose curve at least 0.9, where 1 is the maximum; inactive = score below 0.9.

Read-out in the first assay: cysteine-aspartic acid protease (CASP8), CASP8 (gene 841)
The assay is described as follows: LTEA_HepaRG_CASP8: Life Technologies and Expression Analysis (LTEA) Assay for cysteine-aspartic acid protease (CASP8) using HepaRG (AID 2283480). Particulars: mRNA level, 48 h; actives raise or lower the signal. The gist of the method: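 qRT-PCR readout of CASP8 mRNA, normalized to three housekeeping genes, after 48 h chemical exposure of HepaRG cells; 8-point half-log series, top 100 uM, 0.5% DMSO vehicle. Bidirectional curve fitting against DMSO baseline.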
Consider `CCN(CC)C(=O)SCc1ccc(Cl)cc1`, for which the outcome was inactive.
On the same count and under the same terms, for `CC1(C)C(C=C(Cl)Cl)C1C(=O)OC(C#N)c1ccc(F)c(Oc2ccccc2)c1` (stereo unspecified) the value was “inactive”; for `O=C(O)COc1ccc(Cl)cc1Cl`, “inactive”.
As to `CCC(C)(C)C(=O)OC1=C(c2ccc(Cl)cc2Cl)C(=O)OC12CCCCC2`, the compound was classed as inactive.
With `CCCN(CCC)c1c([N+](=O)[O-])cc(C(F)(F)F)cc1[N+](=O)[O-]`, the outcome was inactive.
Same read-out and setting: then `CNC(=O)/C=C(\C)OP(=O)(OC)OC`, with “inactive”; and `O=C(O)C(F)(F)C(F)(F)C(F)(F)C(F)(F)C(F)(F)C(F)(F)C(F)(F)F`, with “inactive”; and `CCCN(CCOc1c(Cl)cc(Cl)cc1Cl)C(=O)n1ccnc1`, with “inactive”.
For the compound `CCc1ccc(C(=O)NN(C(=O)c2cc(C)cc(C)c2)C(C)(C)C)cc1`, the outcome was inactive.
Turning to `N#CN`, the compound was classed as inactive.
The same measure, in the same setting: for `CCOCN(C(=O)CCl)c1c(C)cccc1CC` the value was “inactive”.
Turning to `O=S1OCC2C(CO1)C1(Cl)C(Cl)=C(Cl)C2(Cl)C1(Cl)Cl` (stereo unspecified), the compound was called inactive.
On to `CCC(C)(NC(=O)c1cc(Cl)c(C)c(Cl)c1)C(=O)CCl` (stereo unspecified), for which the AC50 was 89.8 µM (active).
For `O=C(Nc1ccccc1)Nc1cnns1`, the compound was called inactive.
On the same count and under the same terms, for `CCC(C)Nc1c([N+](=O)[O-])cc(C(C)(C)C)cc1[N+](=O)[O-]` (stereo unspecified) the value was “inactive”; for `Cc1[nH]c(=O)n(C(C)(C)C)c(=O)c1Cl`, “inactive”; for `Clc1ccccc1-c1nnc(-c2ccccc2Cl)nn1`, “inactive”.
Regarding `ClC1C(Cl)C(Cl)C(Cl)C(Cl)C1Cl` (stereo unspecified), the compound was classed as inactive.
Take `C#CCN1C(=O)COc2cc(F)c(N3C(=O)C4=C(CCCC4)C3=O)cc21`: the call was inactive.
With `CC(C)(C)C(O)/C(=C\c1ccc(Cl)cc1Cl)n1cncn1` (stereo unspecified), the AC50 is 80.6 µM (active).
On to `C[C@H]1[C@H](c2ccc(Cl)cc2)SC(=O)N1C(=O)NC1CCCCC1`, for which the compound was classed as inactive.
On the same count and under the same terms, for `O=C1c2ccccc2C(=O)N1SC(Cl)(Cl)Cl` the value was “inactive”; for `O=C(NC(=O)c1c(F)cccc1F)Nc1ccc(OC(F)(F)C(F)OC(F)(F)F)c(Cl)c1` (stereo unspecified), “inactive”.

Read-out in a further assay: Cytochrome P450 (CYP2B6), CYP2B6 (gene 1555)
The assay is described as follows: LTEA_HepaRG_CYP2B6: Life Technologies and Expression Analysis (LTEA) Assay for Cytochrome P450 (CYP2B6) using HepaRG (AID 2283481). Particulars: mRNA level, 48 h; actives raise or lower the signal. A digest of the protocol:
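Differentiated HepaRG cells, serum-free induction medium, exposed 48 h in duplicate to 8-point half-log concentrations from 100 uM in 0.5% DMSO. CYP2B6 mRNA by qRT-PCR, normalized to ACTB, GAPDH, POLR2A; bidirectional fit versus DMSO.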
Take `CCN(CC)C(=O)SCc1ccc(Cl)cc1`: the AC50 is 4.36 µM (active).
The same measure, in the same setting: for `CC1(C)C(C=C(Cl)Cl)C1C(=O)OC(C#N)c1ccc(F)c(Oc2ccccc2)c1` (stereo unspecified) the value was 18.4 µM (active); for `O=C(O)COc1ccc(Cl)cc1Cl`, 20.8 µM (active).
For `CCC(C)(C)C(=O)OC1=C(c2ccc(Cl)cc2Cl)C(=O)OC12CCCCC2`, the outcome was inactive.
On to `CCCN(CCC)c1c([N+](=O)[O-])cc(C(F)(F)F)cc1[N+](=O)[O-]`, for which the AC50 is 50 µM (active).
In the case of `CNC(=O)/C=C(\C)OP(=O)(OC)OC`, the outcome was inactive.
With `O=C(O)C(F)(F)C(F)(F)C(F)(F)C(F)(F)C(F)(F)C(F)(F)C(F)(F)F`, the AC50 was 17.9 µM (active) and 3.15 µM (active).
Take `CCCN(CCOc1c(Cl)cc(Cl)cc1Cl)C(=O)n1ccnc1`: the AC50 is 31 µM (active).
As to `CCc1ccc(C(=O)NN(C(=O)c2cc(C)cc(C)c2)C(C)(C)C)cc1`, the AC50 is 92.4 µM (active).
With `N#CN`, the outcome was inactive.
As for `CCOCN(C(=O)CCl)c1c(C)cccc1CC`, the AC50 was 0.077 µM (active).
On to `O=S1OCC2C(CO1)C1(Cl)C(Cl)=C(Cl)C2(Cl)C1(Cl)Cl` (stereo unspecified), for which the AC50 was 90.1 µM (active).
The same measure, in the same setting: for `CCC(C)(NC(=O)c1cc(Cl)c(C)c(Cl)c1)C(=O)CCl` (stereo unspecified) the value was 90.1 µM (active).
Regarding `O=C(Nc1ccccc1)Nc1cnns1`, the compound was called inactive.
With `CCC(C)Nc1c([N+](=O)[O-])cc(C(C)(C)C)cc1[N+](=O)[O-]` (stereo unspecified), the AC50 was 3.52 µM (active).
On to `Cc1[nH]c(=O)n(C(C)(C)C)c(=O)c1Cl`, for which the AC50 was 15.6 µM (active).
Same read-out and setting: then `Clc1ccccc1-c1nnc(-c2ccccc2Cl)nn1`, with 7.28 µM (active); and `ClC1C(Cl)C(Cl)C(Cl)C(Cl)C1Cl` (stereo unspecified), with 758 nM (active) and 392 nM (active); and `C#CCN1C(=O)COc2cc(F)c(N3C(=O)C4=C(CCCC4)C3=O)cc21`, with 0.84 µM (active).
The same measure, in the same setting: for `CC(C)(C)C(O)/C(=C\c1ccc(Cl)cc1Cl)n1cncn1` (stereo unspecified) the value was 0.748 µM (active).
On the same count and under the same terms, then `C[C@H]1[C@H](c2ccc(Cl)cc2)SC(=O)N1C(=O)NC1CCCCC1`, with 81.7 µM (active).
On to `O=C1c2ccccc2C(=O)N1SC(Cl)(Cl)Cl`, for which the call was inactive.
For the compound `O=C(NC(=O)c1c(F)cccc1F)Nc1ccc(OC(F)(F)C(F)OC(F)(F)F)c(Cl)c1` (stereo unspecified), the result was inactive.

In general, AC50 refers to the midpoint of the concentration-response curve, whichever way the signal moves.
